Experimental data published in PubChem BioAssay.
Activity calls are given as the source filed them.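 How the source made its calls, unless noted: active means visual image review flags a hit and inhibition of aggregation exceeds 20%; inconclusive means visual hit but inhibition at or below 20%; inactive means no hit on visual image review.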

Key:
[1] = inhibitors of TNFa-induced NFkB p65 translocation, primary screen, imaging, HUVEC, MLSMR starter and 10KST1 sets (AID 438;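 active means inhibition above 20% together with a positive visual image hit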;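 further: compound added about 3h40 before a 20 min TNFalpha stimulation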;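 on inhibition: signal is the nuclear over cytoplasmic p65 intensity ratio per well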); details: HUVEC TNFa-induced p65 nuclear translocation; cell count: measured here: nuclei count (cytotoxicity indicator), at 2.08 µM; inhibition: at 2 µM, stronger effect = higher value, 0% TNFa-plus-vehicle, 100% no-TNFa wells
[2] = reduction of polyQ htt aggregates in cells – imaging, exon1htt(103Q)mCFP cells, high-content imaging, primary screen (AID 483); details: exon1htt(103Q)mCFP cell line, aggregate imaging, at 2 µM; inhibition of aggregation: stronger effect = higher value; nuclei count: measured here: cell count, toxicity;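 further: compound exposure lasted 3 days before fixation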;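 on nuclei count: percent of the per-plate median nuclei count of sample wells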
[3] = endothelial E-selectin expression blockers – imaging, HUVEC, immunofluorescence, MLSMR starter and 10KST1 sets, primary screen (AID 487;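 active means visually confirmed hit in the image check and inhibition above 20%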;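 on inhibition: signal is fraction of cell area covered by stained E-selectin grains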;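 on nuclei count: 100% = median nuclei count of all wells on the same plate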); details: HUVEC TNFalpha-induced E-selectin immunofluorescence imaging, at 2 µM; inhibition: stronger effect = higher value; nuclei count: measured here: cell number, toxicity
[4] = target: Voltage-gated potassium channel subunit beta-2 (Rattus norvegicus) (UniProt P62483); assay: inhibitors of rat Kvbeta2 reductase activity – biochemical, NADPH fluorescence, primary screen (AID 622;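 active means fluorescence slope higher than the sample average by over 3 SD, cut at about -0.22 in these data, passing the limit was not always enough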;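 further: slope of raw intensity against log time taken from 70 to 1610 s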); details: recombinant KvBeta, 4-cyanobenzaldehyde reduction, at 10 µM, stronger effect = higher value
[5] = target: Voltage-gated potassium channel subunit beta-2 (Rattus norvegicus) (UniProt P62483); assay: enhancers of rat Kvbeta2 NADPH turnover – biochemical, NADPH fluorescence, primary screen (AID 623;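 active means NADPH fluorescence slope more negative than the mean of all samples by about 3 SD, 99.7% confidence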;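 further: fluorescence intensity change per second fitted from 20 to 320 s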); details: Recombinant KvBeta, NADPH fluorescence decrease slope, 10 min; at 10 µM; stronger effect = lower value
[6] = target: Alpha-2C adrenergic receptor (Homo sapiens) (UniProt P18825); assay: compounds altering alpha2C-coupled GIRK flux – cell-based, HEK293 alpha2C/GIRK1/2, thallium flux, primary screen (AID 624;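 active means fluorescence slope after compound addition differing from the mean of all screened samples at 99.7% confidence, in either direction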;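 further: slope of fluorescence ratio to pre-addition baseline per second over 15 to 24 s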); details: thallium flux BTC fluorescence, at 10 µM, actives lie on both sides
[7] = blockers of RIG-like receptor reporter activation – cell-based, Sendai virus stimulus, luciferase, 10K MLSCN set, TLR/RLR signaling modifier project, primary screen (AID 602276;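 active means inhibition at or above 50% at 10 µM; inactive means inhibition below 50%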;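 further: firefly luciferase from ISG56 promoter only with Renilla not read in this screen; 0% = Sendai virus plus DMSO and 100% = medium plus DMSO without virus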); details: HEK293 RL24 IRF3 luciferase reporter, at 10 µM, stronger effect = higher value
[8] = TLR3 IRF3 reporter activation blockers – cell-based, poly I:C stimulus, luciferase, 10K MLSCN set, primary screen (AID 602277;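 active means inhibition of the reporter signal at or above 50%; inactive means inhibition below 50%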); details: HEK293-TLR3 RL24 IRF3 luciferase reporter, at 10 µM, stronger effect = higher value

Sequence of Alpha-2C adrenergic receptor (Homo sapiens) (P18825 whole entry, looked up): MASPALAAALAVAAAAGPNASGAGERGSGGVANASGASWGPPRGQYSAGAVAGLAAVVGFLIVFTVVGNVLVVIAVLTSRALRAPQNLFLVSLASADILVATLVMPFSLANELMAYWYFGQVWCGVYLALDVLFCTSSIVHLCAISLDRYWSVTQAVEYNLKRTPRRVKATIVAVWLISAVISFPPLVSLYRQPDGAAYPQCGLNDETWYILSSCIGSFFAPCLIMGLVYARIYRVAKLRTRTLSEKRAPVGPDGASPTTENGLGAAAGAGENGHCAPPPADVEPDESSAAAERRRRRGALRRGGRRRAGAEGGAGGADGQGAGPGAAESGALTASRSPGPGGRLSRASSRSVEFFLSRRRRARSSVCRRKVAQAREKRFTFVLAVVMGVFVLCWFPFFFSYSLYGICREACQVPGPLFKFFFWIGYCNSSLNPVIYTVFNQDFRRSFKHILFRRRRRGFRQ
Sequence of Voltage-gated potassium channel subunit beta-2 (Rattus norvegicus) (P62483 whole entry, looked up): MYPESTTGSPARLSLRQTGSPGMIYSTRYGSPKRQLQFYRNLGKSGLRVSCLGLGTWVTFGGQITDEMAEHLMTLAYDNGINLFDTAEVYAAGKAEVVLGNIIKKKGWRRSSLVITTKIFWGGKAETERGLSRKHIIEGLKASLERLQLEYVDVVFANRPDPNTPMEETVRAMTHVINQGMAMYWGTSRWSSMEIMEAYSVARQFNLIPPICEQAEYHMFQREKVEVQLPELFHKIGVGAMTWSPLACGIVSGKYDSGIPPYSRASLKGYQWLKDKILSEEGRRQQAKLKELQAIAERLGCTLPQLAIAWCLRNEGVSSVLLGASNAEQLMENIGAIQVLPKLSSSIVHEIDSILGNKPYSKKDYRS

CCOc1cc(CN2CCN(C(=O)c3ccco3)CC2)ccc1OC
cell count [1]: 403 | inhibition [1]: -3% (inactive) | inhibition of aggregation [2]: 8.5% (inactive) | nuclei count [2]: 88.9% | inhibition [3]: 44.9% (inactive) | nuclei count [3]: 104% | fluorescence slope [4]: -0.33 (inactive) | NADPH fluorescence slope [5]: -1.5e-05 (inactive) | slope [6]: 0.00559 (inactive) | inhibition [7]: 11.7% (inactive) | inhibition [8]: 21.2% (inactive)

COc1ccc2c(c1)C(C)=CC(C)(C)N2C(=O)C(C)N1C(=O)c2ccccc2C1=O (centres undefined)
cell count [1]: 637 | inhibition [1]: 4.5% (inactive) | inhibition of aggregation [2]: 7.1% (inactive) | nuclei count [2]: 108% | inhibition [3]: 21.2% (inactive) | nuclei count [3]: 118% | fluorescence slope [4]: -0.612 (inactive) | NADPH fluorescence slope [5]: -1.8e-05 (inactive) | slope [6]: 0.00489 (inactive) | inhibition [7]: 5.4% (inactive) | inhibition [8]: 5.89% (inactive)

CSc1ccc(Cn2nnc(C(=O)NCc3ccccc3)c2N)cc1
cell count [1]: 570 | inhibition [1]: -2.3% (inactive) | inhibition of aggregation [2]: 17.3% (inactive) | nuclei count [2]: 100% | inhibition [3]: -74.8% (inactive) | nuclei count [3]: 134% | fluorescence slope [4]: -0.478 (inactive) | NADPH fluorescence slope [5]: -2e-05 (inactive) | slope [6]: 0.00597 (inactive) | inhibition [7]: 5.71% (inactive) | inhibition [8]: 12.9% (inactive)

CCOc1ccc(Cc2nn[nH]n2)cc1
cell count [1]: 663 | inhibition [1]: -3.2% (inactive) | inhibition of aggregation [2]: 10.3% (inactive) | nuclei count [2]: 90.5% | inhibition [3]: -38.6% (inactive) | nuclei count [3]: 141% | fluorescence slope [4]: -0.47 (inactive) | NADPH fluorescence slope [5]: -0.000245 (inactive) | slope [6]: 0.00563 (inactive) | inhibition [7]: 9.13% (inactive) | inhibition [8]: 16.7% (inactive)

O=C(CSc1nc(-c2ccccc2)cs1)NC(=O)NCc1ccco1
cell count [1]: 355 | inhibition [1]: -1.1% (inactive) | inhibition of aggregation [2]: 1% (inactive) | nuclei count [2]: 75.7% | inhibition [3]: -105% (inactive) | nuclei count [3]: 125% | fluorescence slope [4]: -0.429 (inactive) | NADPH fluorescence slope [5]: 3.1e-06 (inactive) | slope [6]: 0.00572 (inactive) | inhibition [7]: 18.5% (inactive) | inhibition [8]: 3.13% (inactive)

Cc1nnc(SCC(=O)Nc2ccc(Br)cn2)[nH]c1=O
cell count [1]: 359 | inhibition [1]: -8.5% (inactive) | inhibition of aggregation [2]: 18.1% (inactive) | nuclei count [2]: 117% | inhibition [3]: -43.2% (inactive) | nuclei count [3]: 114% | fluorescence slope [4]: -0.426 (inactive) | NADPH fluorescence slope [5]: -1.1e-05 (inactive) | slope [6]: 0.00432 (inactive) | inhibition [7]: 15.8% (inactive) | inhibition [8]: 5.27% (inactive)

O=C(CN1CCCN(S(=O)(=O)c2ccc(F)cc2)CC1)Nc1ccccc1Br
cell count [1]: 220 | inhibition [1]: -1.3% (inactive) | inhibition of aggregation [2]: 2% (inactive) | nuclei count [2]: 108% | inhibition [3]: -17.3% (inactive) | nuclei count [3]: 118% | fluorescence slope [4]: -0.504 (inactive) | NADPH fluorescence slope [5]: 2.2e-05 (inactive) | slope [6]: 0.00558 (inactive) | inhibition [7]: 3.65% (inactive) | inhibition [8]: 9.12% (inactive)

CCN1C(=O)Cc2cc(S(=O)(=O)N3CCOCC3)ccc21
cell count [1]: 675 | inhibition [1]: -2.9% (inactive) | inhibition of aggregation [2]: -11.1% (inactive) | nuclei count [2]: 121% | inhibition [3]: -38.7% (inactive) | nuclei count [3]: 98.4% | fluorescence slope [4]: -0.435 (inactive) | NADPH fluorescence slope [5]: 2.6e-05 (inactive) | slope [6]: 0.00585 (inactive) | inhibition [7]: 2.07% (inactive) | inhibition [8]: -4.25% (inactive)

COCCCn1nnnc1SCC(=O)Nc1nc(C)c(C)s1
cell count [1]: 435 | inhibition [1]: -5.5% (inactive) | inhibition of aggregation [2]: 14.2% (inactive) | nuclei count [2]: 58.2% | inhibition [3]: -133% (inactive) | nuclei count [3]: 104% | fluorescence slope [4]: -0.499 (inactive) | NADPH fluorescence slope [5]: -5.5e-05 (inactive) | slope [6]: 0.00473 (inactive) | inhibition [7]: 2.9% (inactive) | inhibition [8]: 9.02% (inactive)

CCc1ccc(Nc2cc(=O)n(C3CCCCC3)c(=O)[nH]2)cc1
cell count [1]: 385 | inhibition [1]: 3.9% (inactive) | inhibition of aggregation [2]: -8.7% (inactive) | nuclei count [2]: 104% | inhibition [3]: -1.5% (inactive) | nuclei count [3]: 121% | fluorescence slope [4]: -0.579 (inactive) | NADPH fluorescence slope [5]: -2.4e-05 (inactive) | slope [6]: 0.00696 (inactive) | inhibition [7]: -13.5% (inactive) | inhibition [8]: -97.2% (inactive)

CCOC(=O)C(NC(=O)c1ccccc1)(Nc1cc(C)on1)C(F)(F)F (centres undefined)
cell count [1]: 379 | inhibition [1]: 2.6% (inactive) | inhibition of aggregation [2]: -4.6% (inactive) | nuclei count [2]: 101% | inhibition [3]: 0.6% (inactive) | nuclei count [3]: 88.4% | fluorescence slope [4]: -0.494 (inactive) | NADPH fluorescence slope [5]: -1.9e-05 (inactive) | slope [6]: 0.00554 (inactive) | inhibition [7]: 14.5% (inactive) | inhibition [8]: 24.7% (inactive)

O=c1[nH]c(=O)n(C2CCCCCC2)c(O)c1C=NCc1ccc(F)cc1
cell count [1]: 666 | inhibition [1]: 5% (inactive) | inhibition of aggregation [2]: 0.1% (inactive) | nuclei count [2]: 109% | inhibition [3]: 3% (inactive) | nuclei count [3]: 110% | fluorescence slope [4]: -0.321 (inactive) | NADPH fluorescence slope [5]: 3.1e-05 (inactive) | slope [6]: 0.00576 (inactive) | inhibition [7]: 14.6% (inactive) | inhibition [8]: 26.9% (inactive)

CCc1nnc(NC(=O)CSc2nnc3scc(-c4ccc(C)cc4)n23)s1
cell count [1]: 684 | inhibition [1]: -32.6% (inactive) | inhibition of aggregation [2]: 9.1% (inactive) | nuclei count [2]: 96.5% | inhibition [3]: -5.3% (inactive) | nuclei count [3]: 104% | fluorescence slope [4]: -0.504 (inactive) | NADPH fluorescence slope [5]: -0.000345 (inactive) | slope [6]: 0.00638 (inactive) | inhibition [7]: 14.5% (inactive) | inhibition [8]: 14.2% (inactive)

Nc1nc(N2CCCCC2)nc(N(c2ccccc2)c2ccccc2)n1
cell count [1]: 710 | inhibition [1]: -2.9% (inactive) | inhibition of aggregation [2]: 23.2% (inactive) | nuclei count [2]: 88% | inhibition [3]: -33% (inactive) | nuclei count [3]: 91.6% | fluorescence slope [4]: -0.544 (inactive) | NADPH fluorescence slope [5]: -5.4e-05 (inactive) | slope [6]: 0.00708 (inactive) | inhibition [7]: 10.2% (inactive) | inhibition [8]: 34.4% (inactive)
